Laboratory results: ChEMBL document CHEMBL3988442, “University of Dundee, Small-Polar-MMV Screening Library” (2021)
For some assays here: Potency and affinity values are given separately.

What was measured:
Parameters in all cases: scale not given: direction of the effect not stated beside the values
[1] = target: Protein translocase subunit SecA (Escherichia coli (strain K12)) (UniProt P10408); experiment: Assay to Identify E. coli SecA ATPase Inhibitors; type: functional; details: 30 µM
[2] = target: T1, Ubiquitin-activating enzyme e1, putative (Leishmania donovani (strain BPK282A1)) (UniProt E9BSI1); experiment: Leishmania donovani Ubiquitin Activating Enzyme (LdE1); type: functional; details: 30 µM
T1 sequence (whole entry): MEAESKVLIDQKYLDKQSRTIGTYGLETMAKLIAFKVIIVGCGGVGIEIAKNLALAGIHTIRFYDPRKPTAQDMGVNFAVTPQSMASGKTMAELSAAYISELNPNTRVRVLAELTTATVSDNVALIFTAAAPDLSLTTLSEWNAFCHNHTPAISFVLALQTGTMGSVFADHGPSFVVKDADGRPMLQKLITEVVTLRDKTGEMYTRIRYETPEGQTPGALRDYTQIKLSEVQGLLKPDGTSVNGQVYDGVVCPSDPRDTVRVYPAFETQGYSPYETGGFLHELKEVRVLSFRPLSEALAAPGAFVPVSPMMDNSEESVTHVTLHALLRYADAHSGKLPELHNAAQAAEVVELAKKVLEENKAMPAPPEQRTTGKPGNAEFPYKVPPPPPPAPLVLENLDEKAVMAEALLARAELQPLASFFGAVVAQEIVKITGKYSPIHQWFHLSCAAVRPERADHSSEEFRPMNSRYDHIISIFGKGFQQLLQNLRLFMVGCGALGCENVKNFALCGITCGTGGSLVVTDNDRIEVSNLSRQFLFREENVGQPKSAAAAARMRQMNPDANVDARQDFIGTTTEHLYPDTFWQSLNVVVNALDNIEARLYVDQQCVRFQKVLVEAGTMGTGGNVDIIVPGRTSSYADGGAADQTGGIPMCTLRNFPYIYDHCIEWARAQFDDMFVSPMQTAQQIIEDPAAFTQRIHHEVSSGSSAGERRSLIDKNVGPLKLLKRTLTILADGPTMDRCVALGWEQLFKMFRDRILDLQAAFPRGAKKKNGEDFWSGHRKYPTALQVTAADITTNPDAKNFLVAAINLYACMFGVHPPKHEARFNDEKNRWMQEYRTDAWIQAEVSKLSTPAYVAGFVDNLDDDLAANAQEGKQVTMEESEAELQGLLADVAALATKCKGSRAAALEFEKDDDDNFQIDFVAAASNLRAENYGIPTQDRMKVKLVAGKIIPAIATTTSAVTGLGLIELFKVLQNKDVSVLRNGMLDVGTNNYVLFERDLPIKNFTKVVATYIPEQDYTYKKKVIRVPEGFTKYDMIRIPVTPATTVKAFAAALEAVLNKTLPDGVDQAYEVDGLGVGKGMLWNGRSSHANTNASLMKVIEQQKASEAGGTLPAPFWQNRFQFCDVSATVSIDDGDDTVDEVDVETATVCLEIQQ

[3] = target: AMP-activated protein kinase, AMPK (Homo sapiens) (UniProt P54646+O43741+P54619+Q9UGJ0+Q9Y478+Q13131+Q9UGI9); experiment: AMP-dependent Kinase enzyme assay. An in vitro enzyme assay that detects ADP turnover that is directly proportional to AMPK activity. This uses naive AMPK that is activated during the assay with MK-8722; type: functional; details: 30 µM
[4] = target: Sialic acid-binding Ig-like lectin 9 (Homo sapiens) (UniProt Q9Y336); experiment: Hs-Siglec9 ALPHAscreen SOP 20170721; details: 10 µM
Chain of Sialic acid-binding Ig-like lectin 9 (Homo sapiens) (Q9Y336 whole entry): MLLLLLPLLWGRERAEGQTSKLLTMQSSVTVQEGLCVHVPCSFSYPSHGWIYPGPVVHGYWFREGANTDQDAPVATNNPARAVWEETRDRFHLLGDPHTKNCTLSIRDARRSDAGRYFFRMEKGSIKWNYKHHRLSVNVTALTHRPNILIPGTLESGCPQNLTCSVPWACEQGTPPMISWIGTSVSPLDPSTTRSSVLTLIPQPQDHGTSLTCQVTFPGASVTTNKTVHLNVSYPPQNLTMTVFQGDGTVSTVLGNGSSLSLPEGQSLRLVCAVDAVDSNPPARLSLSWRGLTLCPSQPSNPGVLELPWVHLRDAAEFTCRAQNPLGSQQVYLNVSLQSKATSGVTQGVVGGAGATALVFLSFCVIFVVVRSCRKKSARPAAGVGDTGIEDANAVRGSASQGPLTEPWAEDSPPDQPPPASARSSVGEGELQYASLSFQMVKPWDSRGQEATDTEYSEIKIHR

Trypanosoma cruzi = experiment: Trypanosoma cruzi phosphomannomutase and mannose-1-phosphate guanylyltransferase assay; type: functional; details: 10 µM
[5] = target: T2, Arginase-2, mitochondrial (Homo sapiens) (UniProt P78540); experiment: in vitro enzyme assay to detect the production of urea directly proportional to the activity of Arginase II; type: functional; details: 33.3 µM; further: in the data most compounds retested in dose-response had high values
T2 sequence (whole entry): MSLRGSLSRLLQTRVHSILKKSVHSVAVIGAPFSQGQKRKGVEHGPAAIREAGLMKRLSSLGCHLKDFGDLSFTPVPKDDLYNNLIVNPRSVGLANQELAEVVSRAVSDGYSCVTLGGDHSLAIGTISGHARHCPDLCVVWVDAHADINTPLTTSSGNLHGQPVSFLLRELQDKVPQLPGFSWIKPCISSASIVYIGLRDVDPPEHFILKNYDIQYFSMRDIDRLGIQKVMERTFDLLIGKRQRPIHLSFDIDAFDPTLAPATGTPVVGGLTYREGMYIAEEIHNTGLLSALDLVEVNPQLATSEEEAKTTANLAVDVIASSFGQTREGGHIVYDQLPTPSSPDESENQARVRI

[6] = target: T3, Proteasome subunit beta (Trypanosoma cruzi) (UniProt O96673); experiment: Trypanosoma cruzi proteasome chymotrypsin-like activity (TcProtChymo) assay.; further: in the data most compounds retested in dose-response had high values; type: functional; details: 9.37 µM
T3 sequence (whole entry): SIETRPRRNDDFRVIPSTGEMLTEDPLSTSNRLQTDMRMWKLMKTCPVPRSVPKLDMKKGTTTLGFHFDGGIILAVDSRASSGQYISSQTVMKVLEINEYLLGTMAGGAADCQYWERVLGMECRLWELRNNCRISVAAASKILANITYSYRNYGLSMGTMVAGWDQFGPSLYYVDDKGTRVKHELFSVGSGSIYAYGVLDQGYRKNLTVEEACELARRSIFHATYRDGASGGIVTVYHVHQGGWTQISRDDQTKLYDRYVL

Homo sapiens = species on record: Homo sapiens; experiment: To identify inhibition of the IFN signalling (Jak-Stat) pathway via expression of an eGFP reporter gene under the control of an IFN-stimulated response element (ISRE) containing MxA promoter.; type: functional; details: 30 µM
[7] = target: T4, Tyrosyl-tRNA synthetase, putative (Trypanosoma cruzi (strain CL Brener)) (UniProt Q4DSP6); experiment: Trypanosoma cruzi tyrosyl tRNA synthetase (TcYRS) _High Tyrosine SOP; type: functional; details: 30 µM; further: in the data most compounds retested in dose-response had high values
T4 sequence (whole entry): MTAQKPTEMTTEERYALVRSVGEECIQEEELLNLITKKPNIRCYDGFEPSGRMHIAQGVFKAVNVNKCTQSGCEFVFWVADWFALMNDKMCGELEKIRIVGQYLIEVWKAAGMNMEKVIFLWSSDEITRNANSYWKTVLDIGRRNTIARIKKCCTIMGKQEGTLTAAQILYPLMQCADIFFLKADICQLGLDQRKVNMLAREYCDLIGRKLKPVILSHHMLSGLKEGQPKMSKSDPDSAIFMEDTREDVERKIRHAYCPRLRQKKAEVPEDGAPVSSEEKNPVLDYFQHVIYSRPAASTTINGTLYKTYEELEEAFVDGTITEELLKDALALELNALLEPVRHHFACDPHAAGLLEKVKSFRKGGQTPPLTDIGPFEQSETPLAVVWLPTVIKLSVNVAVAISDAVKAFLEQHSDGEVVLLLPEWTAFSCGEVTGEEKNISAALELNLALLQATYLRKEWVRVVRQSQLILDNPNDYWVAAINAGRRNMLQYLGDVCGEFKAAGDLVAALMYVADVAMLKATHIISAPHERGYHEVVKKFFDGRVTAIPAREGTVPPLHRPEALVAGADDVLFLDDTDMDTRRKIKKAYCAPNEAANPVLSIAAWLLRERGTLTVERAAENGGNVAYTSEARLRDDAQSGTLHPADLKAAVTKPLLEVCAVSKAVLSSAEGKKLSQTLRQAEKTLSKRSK

[8] = target: T4, Tyrosyl-tRNA synthetase, putative (Trypanosoma cruzi (strain CL Brener)); experiment: Trypanosoma cruzi tyrosyl tRNA synthetase (TcYRS) SOP; type: functional; details: 30 µM
[9] = target: Chromo domain-containing protein 1 (Saccharomyces cerevisiae (strain ATCC 204508 / S288c) (Baker's yeast)) (UniProt P32657); experiment: ScCHD-1 Enzyme Inhibition Assay; type: functional; details: 30 µM; further: in the data most compounds retested in dose-response had high values
Chain of Chromo domain-containing protein 1 (Saccharomyces cerevisiae (strain ATCC 204508 / S288c) (Baker's yeast)) (P32657 whole entry, the tested form may be a part): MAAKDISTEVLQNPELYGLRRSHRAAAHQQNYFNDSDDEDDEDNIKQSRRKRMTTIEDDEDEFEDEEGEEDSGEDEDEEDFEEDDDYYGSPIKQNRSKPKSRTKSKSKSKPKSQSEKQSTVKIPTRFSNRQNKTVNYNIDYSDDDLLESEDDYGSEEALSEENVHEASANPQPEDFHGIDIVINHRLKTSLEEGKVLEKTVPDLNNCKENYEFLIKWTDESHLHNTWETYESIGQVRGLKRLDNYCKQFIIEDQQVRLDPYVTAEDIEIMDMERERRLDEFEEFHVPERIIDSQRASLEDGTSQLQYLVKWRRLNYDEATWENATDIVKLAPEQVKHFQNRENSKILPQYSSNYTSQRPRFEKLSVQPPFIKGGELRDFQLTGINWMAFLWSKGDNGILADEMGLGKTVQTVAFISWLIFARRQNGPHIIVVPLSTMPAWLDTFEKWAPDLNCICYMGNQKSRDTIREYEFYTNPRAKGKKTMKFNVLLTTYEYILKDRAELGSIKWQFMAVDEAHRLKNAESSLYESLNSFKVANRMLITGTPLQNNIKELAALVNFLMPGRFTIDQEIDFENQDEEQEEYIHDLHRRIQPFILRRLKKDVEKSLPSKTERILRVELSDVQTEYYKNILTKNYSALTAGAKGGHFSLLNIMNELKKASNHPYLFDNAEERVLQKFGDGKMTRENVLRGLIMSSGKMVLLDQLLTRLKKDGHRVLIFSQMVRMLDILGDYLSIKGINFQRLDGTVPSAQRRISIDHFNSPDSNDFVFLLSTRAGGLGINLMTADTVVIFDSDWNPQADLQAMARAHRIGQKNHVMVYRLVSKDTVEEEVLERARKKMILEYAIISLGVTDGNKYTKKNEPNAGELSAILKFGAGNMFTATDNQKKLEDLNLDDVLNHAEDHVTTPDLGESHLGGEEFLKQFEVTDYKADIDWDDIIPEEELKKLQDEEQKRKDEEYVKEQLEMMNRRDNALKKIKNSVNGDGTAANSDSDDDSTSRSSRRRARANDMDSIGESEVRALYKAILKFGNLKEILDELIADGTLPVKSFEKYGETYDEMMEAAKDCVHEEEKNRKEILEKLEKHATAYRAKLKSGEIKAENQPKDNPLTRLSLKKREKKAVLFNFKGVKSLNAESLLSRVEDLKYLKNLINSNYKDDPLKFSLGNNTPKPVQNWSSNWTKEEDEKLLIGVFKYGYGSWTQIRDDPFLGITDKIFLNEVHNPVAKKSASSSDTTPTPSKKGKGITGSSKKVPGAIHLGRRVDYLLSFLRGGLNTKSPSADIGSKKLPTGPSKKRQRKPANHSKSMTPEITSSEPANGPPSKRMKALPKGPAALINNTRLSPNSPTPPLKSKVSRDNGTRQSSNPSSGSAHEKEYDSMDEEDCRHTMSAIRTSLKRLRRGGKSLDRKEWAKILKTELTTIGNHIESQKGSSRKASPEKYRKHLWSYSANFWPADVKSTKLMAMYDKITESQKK

Chain of Protein translocase subunit SecA (Escherichia coli (strain K12)) (P10408 whole entry): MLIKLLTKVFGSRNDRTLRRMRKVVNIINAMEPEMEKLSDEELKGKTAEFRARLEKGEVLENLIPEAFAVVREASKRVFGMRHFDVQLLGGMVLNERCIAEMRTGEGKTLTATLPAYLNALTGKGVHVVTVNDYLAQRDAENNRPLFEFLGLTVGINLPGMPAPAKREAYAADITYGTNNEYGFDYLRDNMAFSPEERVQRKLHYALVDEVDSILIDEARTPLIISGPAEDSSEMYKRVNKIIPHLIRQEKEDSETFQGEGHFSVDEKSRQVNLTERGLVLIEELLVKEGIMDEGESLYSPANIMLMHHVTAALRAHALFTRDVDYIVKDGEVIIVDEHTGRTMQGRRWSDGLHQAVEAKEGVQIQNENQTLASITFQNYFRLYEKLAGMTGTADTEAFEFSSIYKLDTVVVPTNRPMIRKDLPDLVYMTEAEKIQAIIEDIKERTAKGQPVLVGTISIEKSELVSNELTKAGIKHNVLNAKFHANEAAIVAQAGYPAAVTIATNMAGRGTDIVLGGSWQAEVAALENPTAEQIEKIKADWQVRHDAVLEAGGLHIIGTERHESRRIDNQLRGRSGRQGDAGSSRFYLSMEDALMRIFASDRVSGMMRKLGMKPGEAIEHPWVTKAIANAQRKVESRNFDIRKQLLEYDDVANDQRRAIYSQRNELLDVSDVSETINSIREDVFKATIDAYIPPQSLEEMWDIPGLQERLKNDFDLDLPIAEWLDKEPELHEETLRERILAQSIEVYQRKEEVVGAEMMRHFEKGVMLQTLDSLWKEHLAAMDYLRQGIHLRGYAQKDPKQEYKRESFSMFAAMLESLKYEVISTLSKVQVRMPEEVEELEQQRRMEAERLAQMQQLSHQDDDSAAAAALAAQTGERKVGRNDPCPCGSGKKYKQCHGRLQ

Structure (SMILES)	Percent Effect [1]	Percent Effect [2]	Percent Effect [3]	Percent Effect [4]	Percent Effect (Trypanosoma cruzi)	Percent Effect [5]	Percent Effect [6]	Percent Effect (Homo sapiens)	Percent Effect [7]	Percent Effect [8]	Percent Effect [9]
CCOC(=O)NC(CNC(=O)c1ncccn1)CC(C)C (stereo not given)	-3.7%	8.11%	-1.89%	31.5%	5.96%	13.7%	11.8%	-4.96%	4.3%	13.6%	-6.28%
Cc1cc(NC(=O)CN2CCc3nn(C)c(=O)cc3C2)on1	-3.81%	6.94%	-63.3%	-0.594%	-1.46%	7.06%	13.9%	0.181%	-6.32%	-5.13%	-4.24%
Cc1ccccc1-c1cc(C(=O)N2CCn3c(C)nnc3C2)[nH]n1	-5.53%	10.5%	-1.51%	3.48%	6.01%	0%	4.34%	4.27%	-0.49%	17.1%	-10.8%
Cc1ccc(CN2CCn3c(C(=O)N(C)C)cnc3C2)s1	-2.48%	10.7%	8.35%	-0.423%	-4.53%	3.5%	7.67%	3.77%	3.19%	8.97%	-5.78%
CC1CN(C)CCN1C(=O)c1ccn(-c2cccc(Cl)c2)n1 (stereo not given)	-4.4%	5.2%	3.41%	8.46%	3%	-4.98%	-5.91%	-0.574%	2.91%	9.76%	-7.43%
CCC1=N[C@@]2(CC[C@@H]3CN(C(=O)NCC(C)C)C[C@@H]32)C(=O)N1CC(C)C	-3.96%	8%	0.0094%	5.84%	4.25%	-55%	12.8%	2.46%	8.33%	10%	-6.18%
CN(CCC(F)(F)F)C(=O)C1CCCN1C(=O)OC(C)(C)C (stereo not given)	-3.42%	2.74%	0.924%	-4.88%	2.15%	2.27%	-2.31%	-3.94%	3.23%	2.5%	-0.543%
Cc1cc(C)n(CC(=O)N2CCC(NS(C)(=O)=O)CC2)n1	-2.87%	15.8%	1.32%	0.107%	-1.69%	-2.3%	8.69%	-0.413%	5.39%	12.2%	-9.21%
Cc1nonc1C(=O)N1CCCC(c2ncncc2-c2ccncc2)C1 (stereo not given)	-5.71%	8%	11.1%	2.77%	-0.591%	0.699%	3.08%	-1.27%	5.32%	8.97%	-4.88%
Cc1ccc(N2CCCN(C(=O)C(C(C)C)n3cncn3)CC2)nn1 (stereo not given)	-1.22%	16.2%	-7.95%	9.29%	3.62%	2.03%	9.16%	9.49%	7.92%	25.6%	-6.51%
